From PubChem BioAssay (NCI) come the findings set out here.

Some test systems named below: DU-145 prostate; K-562 leukemia; MALME-3M melanoma; MDA-MB-231 breast; RXF 393 renal; SF-268 CNS; SF-295 CNS; SF-539 CNS; UACC-257 melanoma; M14 melanoma.
Holding throughout (assay): NCI-60 one-dose screen, 48 h (100 = growth as untreated, 0 = no growth, -100 = all killed)
What all share (conditions): 10 µM unless noted

This is part of a sample that, as a whole, favours compounds with a hit. Of some 83,000 tested, about 20% had one in any assay.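 Results are percent growth after 48 hours of single-concentration exposure. 100 means growth as in untreated cells, lower positive values show inhibition; negative values down to -100 show cell death.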 A number with no mark means an inactive call. Active and inactive are the calls of the source. How the source made its calls: active means growth percent below 10; inactive means the rest.

Turning to `C=C1C(=O)O[C@H]2[C@H]1CC/C(COC(=O)NCCc1c[nH]c3ccccc13)=C\CC[C@@]1(C)O[C@@H]21`, the growth in the assay on DU-145 prostate was 11.7%; in the assay with K-562 leukemia, 0.512% (active); with MALME-3M melanoma, -33.5% (active); in the assay on MDA-MB-231 breast, -19.3% (active); with RXF 393 renal it was -89.3% (active); in the assay with SF-268 CNS, 62.3%. In addition, the growth is 83.4% in the assay on SF-295 CNS, -35.6% (active) in the assay on SF-539 CNS, 63.3% in the assay with UACC-257 melanoma and -52.1% (active) with M14 melanoma.
As for `Nc1ccccc1NC(=O)c1ccc(CN2CCC/C(=C\c3ccccn3)C2=O)cc1`, the growth was 45.9% in the assay on DU-145 prostate; 9.55% (active) in the assay with K-562 leukemia; 20.9% in the assay with MALME-3M melanoma; 45.3% with MDA-MB-231 breast; 2.96% (active) in the assay with RXF 393 renal; 25% with SF-268 CNS. Further, the growth in the assay on SF-295 CNS was -2.97% (active); with SF-539 CNS, 27.4%; in the assay on UACC-257 melanoma, 26.3%; in the assay on M14 melanoma it was 12.3%.
With `C/C(=C(/c1ccccc1)c1ccc(N2C(=O)c3cccc4c(NCc5ccccc5)ccc(c34)C2=O)cc1)c1ccccc1`, the growth with DU-145 prostate was 101%; with K-562 leukemia it was 85.8%; in the assay on MALME-3M melanoma, 96.3%; in the assay with MDA-MB-231 breast, 96.1%; with RXF 393 renal it was 112%; with SF-268 CNS, 102%. The growth with SF-295 CNS is 96.2%; with SF-539 CNS, 98.6%; in the assay on UACC-257 melanoma, 106%; with M14 melanoma, 89.1%.
For the molecule `CC1=NN(c2ccc(S(=O)(=O)O)cc2Cl)C(=O)C1`, the growth in the assay on DU-145 prostate is 162%; in the assay with K-562 leukemia it was 115%; in the assay on MALME-3M melanoma, 129%; in the assay with MDA-MB-231 breast, 102%; in the assay on RXF 393 renal it was 108%; in the assay on SF-268 CNS, 127%. Moreover, the growth was 105% with SF-295 CNS, 92.9% with SF-539 CNS, 110% in the assay on UACC-257 melanoma and 96.1% in the assay with M14 melanoma.
Turning to `CN1CCN(CC#CCn2c3c(c4ccccc42)C[C@]2(C)[C@H]4CC[C@@H]5[C@H]6[C@H]7OC(=O)[C@@]6(CCC7(C)C)CC[C@@]5(C)[C@]4(C)CC[C@H]2C3(C)C)CC1`, the growth is 35.4% with DU-145 prostate; 12.7% with K-562 leukemia; 113% with MALME-3M melanoma; 42.7% in the assay with MDA-MB-231 breast; 67.1% in the assay on RXF 393 renal; 92.9% in the assay on SF-268 CNS. For the same molecule, the growth in the assay on SF-295 CNS is 104%; in the assay with SF-539 CNS, 89.1%; in the assay with UACC-257 melanoma it was 109%; in the assay on M14 melanoma, 80.9%.
Consider `Clc1cc(Cl)cc(Nc2ccc3c(OCCCN4CCOCC4)cccc3n2)c1`, for which the growth is 41.9% in the assay with DU-145 prostate; -33.9% (active) in the assay on K-562 leukemia; 71% in the assay on MALME-3M melanoma; -24.6% (active) with MDA-MB-231 breast; 53.5% in the assay with RXF 393 renal; 48.4% with SF-268 CNS. For the same molecule, the growth in the assay on SF-295 CNS was 30.6%; with SF-539 CNS it was 48.1%; with UACC-257 melanoma, 73.2%; in the assay on M14 melanoma, 0.379% (active).
Regarding `C=CC(=O)N[C@H](Cc1ccc(-c2cc(Cl)cc(Cl)c2)cc1)[C@H](O)[C@@H](O)C(=O)O`, the growth in the assay on DU-145 prostate is 102%; in the assay with K-562 leukemia, 85%; with MALME-3M melanoma, 90.1%; with MDA-MB-231 breast, 98.9%; with RXF 393 renal, 101%; in the assay on SF-268 CNS it was 102%. Moreover, the growth was 82.8% in the assay with SF-295 CNS, 99.6% in the assay on SF-539 CNS, 74.4% with UACC-257 melanoma and 86.3% in the assay with M14 melanoma.
`CN1CCN(CCOc2ccc(-c3cnc4c(-c5ccccc5F)cnn4c3)cc2)CC1`: the growth was 60.9% with DU-145 prostate; -50.3% (active) in the assay with K-562 leukemia; 7.94% (active) in the assay with MALME-3M melanoma; 29.2% in the assay on MDA-MB-231 breast; 50% in the assay with RXF 393 renal; 63.9% in the assay on SF-268 CNS. Moreover, the growth in the assay with SF-295 CNS was 65%; in the assay on SF-539 CNS, 51.3%; in the assay with UACC-257 melanoma, -7.9% (active); in the assay on M14 melanoma it was -80.3% (active).
`O=C1c2cc3c(cc2-c2c1c1ccc(Cl)cc1c(=O)n2C[C@H](O)[C@@H](O)[C@H](O)CO)OCO3`: the growth was 3.84% (active) in the assay with DU-145 prostate; 12% in the assay with K-562 leukemia; -28.2% (active) in the assay with MALME-3M melanoma; 6.7% (active) in the assay with MDA-MB-231 breast; -47% (active) with RXF 393 renal; 7% (active) in the assay with SF-268 CNS. The growth was -5.74% (active) in the assay with SF-295 CNS, -39.8% (active) in the assay on SF-539 CNS, -49.4% (active) in the assay on UACC-257 melanoma and 4.34% (active) in the assay on M14 melanoma.
For the molecule `CCOC(=O)N1CCN(CCCCOc2ccc(C(C)(C)CC)cc2)CC1`, the growth was 104% with DU-145 prostate; 68.1% with K-562 leukemia; 92.3% with MALME-3M melanoma; 102% in the assay on MDA-MB-231 breast; 111% in the assay on RXF 393 renal; 105% in the assay with SF-268 CNS. Also, the growth with SF-295 CNS was 98.4%; with SF-539 CNS, 104%; in the assay with UACC-257 melanoma, 94%; in the assay with M14 melanoma, 87.9%.
Regarding `CCCCCCCCNc1cccc2c1C(=O)c1ccccc1C2=O`, the growth is 112% in the assay with DU-145 prostate; 97.2% in the assay on K-562 leukemia; 108% in the assay with MALME-3M melanoma; 96.1% with MDA-MB-231 breast; 100% in the assay with RXF 393 renal; 94.9% in the assay with SF-268 CNS. For the same molecule, the growth is 112% in the assay on SF-295 CNS, 121% in the assay on SF-539 CNS, 98.2% with UACC-257 melanoma and 107% in the assay on M14 melanoma.
For the molecule `Nc1c2c(nc3ccc(Cl)cc13)CC(c1ccc(O)cc1)CC2=O` (stereo not given), the growth in the assay with DU-145 prostate is 72.9%; in the assay on K-562 leukemia, 18.5%; with MALME-3M melanoma, 52.6%; with MDA-MB-231 breast, 68.5%; with RXF 393 renal, 74.2%; with SF-268 CNS, 65.3%. Also, the growth with SF-295 CNS was 36.2%; with SF-539 CNS, 50.8%; with UACC-257 melanoma, 78.2%; in the assay with M14 melanoma it was 21.8%.
For the molecule `NCCn1cc(-c2nc(-c3c[nH]c4ncccc34)cs2)c2cc(F)ccc21`, the growth in the assay on DU-145 prostate is 93.9%; in the assay on K-562 leukemia it was 22.6%; in the assay on MALME-3M melanoma, 78.6%; with MDA-MB-231 breast, 63.9%; in the assay with RXF 393 renal, 86.7%; in the assay on SF-268 CNS it was 82.1%. The growth in the assay on SF-295 CNS is 96.7%; with SF-539 CNS it was 82.7%; in the assay on UACC-257 melanoma, 93.8%; in the assay on M14 melanoma, 86.2%.
Regarding `O=C1c2cccc3cccc(c23)C(=O)N1CC#Cc1ccc2c3c(cccc13)C(=O)N(CCO)C2=O`, the growth in the assay on DU-145 prostate was 88.6%; in the assay on K-562 leukemia it was 95.1%; with MALME-3M melanoma, 100%; in the assay on MDA-MB-231 breast it was 66.9%; with RXF 393 renal it was 85.1%; in the assay on SF-268 CNS, 78.9%. The growth in the assay on SF-295 CNS was 98.7%; in the assay with SF-539 CNS it was 90.8%; with UACC-257 melanoma, 94.2%; in the assay on M14 melanoma it was 84.8%.
